Measurements reported in PubChem BioAssay (NCATS).
Records with an inconclusive call do not appear. A call without a number means that no potency is given here. Calls of active or inactive are those of the source. The call rests on the fitted dose curve; in most records, active means well fitted inhibition curve with a large enough effect; inconclusive means small, poorly fitted or top-dose-only effect; inactive means flat fitted curve, though single readings scatter.

Tests used:
[1] = biological target: Luciferin 4-monooxygenase (Photinus pyralis) (UniProt P08659); assay: Biochemical firefly luciferase enzyme assay for NPC (AID 624030);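 further: purified P. pyralis luciferase at 10 nM with luciferin and ATP substrate; series mostly up to about 59 µM; nearly all actives have a fitted effect of over 70% in size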
Summary of the method: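 Counter-screen for direct inhibition of the luciferase enzyme by approved-drug library compounds, run at 10 nM enzyme in 50 mM Tris acetate (final). Luminescence was read within 5 min of enzyme-buffer addition and normalized to PTC124 versus DMSO (0%).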

[2] = biological target: DNA dC->dU-editing enzyme APOBEC-3G (Homo sapiens) (UniProt Q9HC16); assay: qHTS for inhibitors of Vif-A3G interactions: Validation (AID 588379)
Summary of the method: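 Yellow fluorescence (Ex 488, Em 500-530) of Vif-coexpressing HeLa A3G-eYFP cells, scanned by Acumen cytometer, reports blocked A3G degradation. Cells plated at 700/well overnight at 37 deg C before compound addition, then a further overnight compound incubation at 37 deg C.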

[3] = biological target: Ubiquitin carboxyl-terminal hydrolase 1 (Homo sapiens) (UniProt O94782); assay: Inhibitors of USP1/UAF1: Pilot qHTS (AID 504865); further: nearly all actives have a fitted effect of over 35% in size; further: potency means the concentration at half of the fitted maximal effect
Summary of the method: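 USP1/UAF1 complex (1nM) preincubated with compound 15 min at room temperature, then Ub-Rho substrate (150nM final) added. Fluorescence read kinetically at 480/540 nm, 6 reads every 60 seconds. Buffer: 50mM HEPES pH 7.8, 0.5mM EDTA, 0.1 mg/ml BSA, 1mM TCEP, 0.01% Tween-20.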

[4] = biological target: Voltage-gated inwardly rectifying potassium channel KCNH2 (Homo sapiens) (UniProt Q12809); assay: qHTS Assay for Small Molecule Inhibitors of the Human hERG Channel Activity (AID 588834);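 further: top concentration of the series differs between compounds; lower thallium flux fluorescence means stronger hERG block; nearly all actives have a fitted effect of over 50% in size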
Summary of the method: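 In hERG-transduced U2OS cells, dye-loaded for 1 hr at room temperature in dark, test compounds incubated 10 min at 37 °C before thallium stimulation. AC50 values derived by Hill modelling of concentration-response.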

Sequence of Luciferin 4-monooxygenase (Photinus pyralis) (P08659 whole entry, looked up): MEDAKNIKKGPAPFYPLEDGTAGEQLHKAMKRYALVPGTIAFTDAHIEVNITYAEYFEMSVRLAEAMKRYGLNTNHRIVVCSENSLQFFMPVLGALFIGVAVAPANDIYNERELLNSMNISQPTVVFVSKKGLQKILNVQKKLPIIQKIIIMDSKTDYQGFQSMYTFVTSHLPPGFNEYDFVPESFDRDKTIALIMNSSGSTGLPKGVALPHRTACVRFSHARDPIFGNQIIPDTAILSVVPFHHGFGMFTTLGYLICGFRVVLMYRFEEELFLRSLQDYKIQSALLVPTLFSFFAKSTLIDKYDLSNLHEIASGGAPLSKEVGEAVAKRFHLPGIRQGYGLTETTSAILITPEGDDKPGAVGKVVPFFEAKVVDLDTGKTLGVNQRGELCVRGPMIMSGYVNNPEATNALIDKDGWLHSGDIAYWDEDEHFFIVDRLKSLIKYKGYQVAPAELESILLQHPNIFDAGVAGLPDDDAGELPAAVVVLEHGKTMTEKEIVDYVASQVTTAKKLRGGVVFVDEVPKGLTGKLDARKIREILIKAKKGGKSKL
Sequence of Ubiquitin carboxyl-terminal hydrolase 1 (Homo sapiens) (O94782 whole entry, looked up): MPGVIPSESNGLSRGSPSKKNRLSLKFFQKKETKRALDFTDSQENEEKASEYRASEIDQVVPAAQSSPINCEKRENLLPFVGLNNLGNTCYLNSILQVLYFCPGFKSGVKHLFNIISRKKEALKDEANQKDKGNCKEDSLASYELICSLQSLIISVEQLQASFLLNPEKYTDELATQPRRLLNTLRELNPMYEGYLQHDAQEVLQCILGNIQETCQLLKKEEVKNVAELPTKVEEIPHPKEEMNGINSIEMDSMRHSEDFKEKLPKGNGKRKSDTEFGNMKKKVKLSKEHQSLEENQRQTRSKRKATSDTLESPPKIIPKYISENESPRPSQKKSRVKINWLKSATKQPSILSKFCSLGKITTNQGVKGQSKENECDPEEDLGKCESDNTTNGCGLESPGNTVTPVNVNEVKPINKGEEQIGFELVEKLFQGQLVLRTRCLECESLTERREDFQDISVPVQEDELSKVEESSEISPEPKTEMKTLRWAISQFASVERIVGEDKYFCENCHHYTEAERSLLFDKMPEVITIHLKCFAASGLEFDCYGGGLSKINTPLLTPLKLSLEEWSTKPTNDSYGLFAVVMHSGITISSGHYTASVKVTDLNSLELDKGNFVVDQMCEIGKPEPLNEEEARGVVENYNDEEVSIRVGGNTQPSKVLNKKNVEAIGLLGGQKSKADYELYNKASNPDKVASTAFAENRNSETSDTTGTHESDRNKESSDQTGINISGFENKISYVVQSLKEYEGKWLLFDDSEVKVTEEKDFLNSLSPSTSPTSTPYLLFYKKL
Sequence of DNA dC->dU-editing enzyme APOBEC-3G (Homo sapiens) (Q9HC16 whole entry, looked up): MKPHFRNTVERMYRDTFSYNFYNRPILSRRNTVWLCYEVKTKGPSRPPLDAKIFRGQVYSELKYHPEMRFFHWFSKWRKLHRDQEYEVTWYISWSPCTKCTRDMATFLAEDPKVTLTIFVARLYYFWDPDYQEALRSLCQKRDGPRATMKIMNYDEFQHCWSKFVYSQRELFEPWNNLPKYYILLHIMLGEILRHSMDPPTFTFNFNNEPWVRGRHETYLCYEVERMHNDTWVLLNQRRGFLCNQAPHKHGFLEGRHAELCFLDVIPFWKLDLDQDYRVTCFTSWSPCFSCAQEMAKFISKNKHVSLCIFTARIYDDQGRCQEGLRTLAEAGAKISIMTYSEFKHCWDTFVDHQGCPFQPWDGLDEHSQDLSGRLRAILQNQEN
Sequence of Voltage-gated inwardly rectifying potassium channel KCNH2 (Homo sapiens) (Q12809 whole entry, looked up): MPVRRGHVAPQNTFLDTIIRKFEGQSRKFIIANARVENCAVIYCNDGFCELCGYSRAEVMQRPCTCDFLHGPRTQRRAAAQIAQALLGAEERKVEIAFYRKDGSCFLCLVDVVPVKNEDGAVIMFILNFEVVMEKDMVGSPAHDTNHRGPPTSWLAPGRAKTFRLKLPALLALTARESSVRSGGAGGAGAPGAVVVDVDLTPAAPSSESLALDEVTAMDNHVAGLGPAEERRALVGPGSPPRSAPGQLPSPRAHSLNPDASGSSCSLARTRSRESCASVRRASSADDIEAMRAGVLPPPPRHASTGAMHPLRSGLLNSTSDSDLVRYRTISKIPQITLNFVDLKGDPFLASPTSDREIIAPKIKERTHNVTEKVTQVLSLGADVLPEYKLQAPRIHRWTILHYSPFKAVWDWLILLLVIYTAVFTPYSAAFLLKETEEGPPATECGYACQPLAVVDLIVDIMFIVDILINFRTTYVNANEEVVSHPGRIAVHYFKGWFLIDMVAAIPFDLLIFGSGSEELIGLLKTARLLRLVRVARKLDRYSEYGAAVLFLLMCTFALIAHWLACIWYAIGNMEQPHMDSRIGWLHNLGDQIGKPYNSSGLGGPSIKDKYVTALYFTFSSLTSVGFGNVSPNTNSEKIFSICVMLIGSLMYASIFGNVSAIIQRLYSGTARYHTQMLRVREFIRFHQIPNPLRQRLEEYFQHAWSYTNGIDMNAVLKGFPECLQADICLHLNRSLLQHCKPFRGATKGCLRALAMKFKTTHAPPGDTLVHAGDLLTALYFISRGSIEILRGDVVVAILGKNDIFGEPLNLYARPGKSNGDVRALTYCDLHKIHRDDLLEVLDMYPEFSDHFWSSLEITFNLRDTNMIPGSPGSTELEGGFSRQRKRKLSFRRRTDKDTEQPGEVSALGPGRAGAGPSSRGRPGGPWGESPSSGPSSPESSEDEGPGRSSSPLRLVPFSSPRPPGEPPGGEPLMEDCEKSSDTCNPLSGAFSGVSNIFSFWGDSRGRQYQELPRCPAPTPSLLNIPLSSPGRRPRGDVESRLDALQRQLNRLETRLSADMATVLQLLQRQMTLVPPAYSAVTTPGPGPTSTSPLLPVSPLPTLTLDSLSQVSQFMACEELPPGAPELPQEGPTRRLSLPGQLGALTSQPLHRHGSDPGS

Question: How did the outcome [1] turn out when `O=C(CCCN1CCN(c2ccc(F)cc2)CC1)NC1c2ccccc2CSc2ccccc21` (configuration not stated) was run?
Answer: inactive

Question: How did the outcome [2] turn out when `COc1ccc(CCN(C)CCCOc2ccc(S(=O)(=O)c3[nH]c4ccccc4c3C(C)C)cc2)cc1OC` was run?
Answer: inactive

Question: Which outcome [1] does the source give for `CCCCC(F)(F)[C@@]1(O)CC[C@H]2[C@H](CC(=O)[C@@H]2CCCCCCC(=O)O)O1` here?
Answer: inactive

Question: How did the outcome [1] turn out when `CC[C@H]1OC(=O)[C@H](C)[C@@H](O[C@H]2C[C@@](C)(OC)[C@@H](O)[C@H](C)O2)[C@H](C)[C@@H](O[C@@H]2O[C@H](C)C[C@H](N(C)C)[C@H]2O)[C@](C)(O)C[C@H](C)C(=NOCOCCOC)[C@H](C)[C@@H](O)[C@]1(C)O` was run?
Answer: inactive

Question: Which outcome [2] does the source give for `O=c1cc(-c2ccc(O)c(O)c2)oc2cc(O)cc(O)c12` here?
Answer: inactive

Question: Which results are given for `COc1ccnc(CS(=O)c2nc3ccc(OC(F)F)cc3[nH]2)c1OC` (configuration not stated)?
Answer: Potency [3]: inactive; outcome [1]: inactive

Question: How did the outcome [1] turn out when `CC[C@]1(O)C[C@H]2CN(CCC3=c4ccccc4=N[C]3[C@@](C(=O)OC)(c3cc4c(cc3OC)N(C)[C@H]3[C@@](O)(C(N)=O)[C@H](O)[C@]5(CC)C=CCN6CC[C@]43[C@@H]65)C2)C1` was run?
Answer: inactive

Question: Which Potency [3] does the source give for `Cc1cc2nc3c(=O)[nH]c(=O)nc-3n(CC(O)C(O)C(O)CO)c2cc1C` (configuration not stated) here?
Answer: 31.6 µM (active)

Question: What about the outcome [1] of the same molecule?
Answer: inactive

Question: Which outcome [1] does the source give for `CC[C@@H]([C@H](C)O)n1ncn(-c2ccc(N3CCN(c4ccc(OCC5CO[C@@](Cn6cncn6)(c6ccc(F)cc6F)C5)cc4)CC3)cc2)c1=O` (some centres not stated) here?
Answer: inactive

Question: With `CCCCCCCCCCCCCCCC(=O)O[C@H]1[C@@H](O)[C@@H](O)[C@@H]([C@H](NC(=O)[C@@H]2C[C@@H](CCC)CN2C)[C@H](C)Cl)O[C@@H]1SC` as the molecule, how does the outcome [1] read?
Answer: inactive

Question: How did the outcome [1] turn out when `CCC(=O)OCC(=O)[C@@]1(OC(=O)CC)[C@@H](C)C[C@@H]2[C@H]3CCC4=CC(=O)C=C[C@]4(C)[C@@]3(F)[C@@H](O)C[C@@]21C` was run?
Answer: inactive

Question: Which results are given for `COc1cc2c(cc1OC)CC(=O)N(CCCN(C)C[C@H]1Cc3cc(OC)c(OC)cc31)CC2`?
Answer: Potency [3]: inactive; outcome [1]: inactive

Question: How did the outcome [1] turn out when `Fc1ccc(C(c2ccc(F)cc2)N2CCN(CC=Cc3ccccc3)CC2)cc1` was run?
Answer: inactive

Question: Which Potency [4] does the source give for `CC[C@H](C)C(=O)O[C@H]1C[C@H](O)C=C2C=C[C@H](C)[C@H](CC[C@@H](O)C[C@@H](O)CC(=O)O)[C@H]21` here?
Answer: inactive
